# Source: PubChem BioAssay (National Center for Advancing Translational Sciences (NCATS))
# Pf growth 96h: inhibits malaria parasite growth, 96 h. 320,000 compounds, 6.9% hits. P. falciparum luciferase reporter growth, 96 h. Potency, µM (doses to about 28.7 µM), without a hit: top-dose activity change, negative = inhibition, most hits filed as inhibitors. AID 504834; also: potency is read from the fitted curve at half-maximal effect; % is scaled to controls: 0 for no effect and ±100 for the full control effect
#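 P. falciparum expressing integrated firefly luciferase, in erythrocytes at 2% hematocrit, 0.05% parasitemia, incubated with compounds 96 h at 37 C, 5% CO2. Growth inhibition read as loss of luminescence; two-generation exposure targets delayed-death apicoplast inhibitors.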
# Sm TGR inh: blocks Schistosoma mansoni thioredoxin glutathione reductase; Potency, µM (titrated, usually from 114 µM), without a hit: at the top dose activity change, negative = inhibition, actives largely listed as inhibitors; AID 485364; 360,000 compounds, 3% hits; purified TGR, DTNB reduction, TNB absorbance 405 nm; also: potency is read from the fitted curve at half-maximal effect; % is scaled to controls: 0 for no effect and ±100 for the full control effect; nearly all actives have a fitted effect of over 60% in size
#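 Kinetic colorimetric format: TGR-catalysed, NADPH-driven DTNB reduction monitored via TNB absorbance. Enzyme dispensed at 20 nM; compound exposure 15 min at room temperature before reaction start.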
# HCMV antiviral: blocks human cytomegalovirus replication; HFF cells, HCMV-luciferase reporter, 72 h; active compounds read low; activity change, negative = inhibition, % at 57.5 µM; 410,000 compounds, 4.5% hits; AID 1259415; in the data active = activity change below about -60%; inconclusive = no clear call, values can overlap the other calls; inactive = above about -39%; also: % is scaled to controls: 0 for no effect and ±100 for the full control effect
#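 Human foreskin fibroblasts infected with luciferase-reporter HCMV at MOI 1 PFU/cell, compounds at two doses. Luciferase measured 72 h post infection; normalized to buffer-only basal and Salinomycin (10uM) controls.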
# SARS PLpro yeast: inhibitors of SARS-CoV papain-like protease in yeast; AID 485353; 330,000 compounds, 0.19% hits; S. cerevisiae expressing SARS-CoV PLpro, growth rescue; Potency, µM (doses to about 32.9 µM), for the others: top-dose activity, positive = growth rescue, hits mostly activators; calls by dose curve; also: potency is read from the fitted curve at half-maximal effect; 0% is about no effect; nearly all actives have a fitted effect of over 55% in size
# HCV inh: blocks hepatitis C virus. Potency, µM (series often up to 41.8 µM), inactives show at the highest dose activity change, negative = inhibition, hits mostly inhibitors. Huh7.5.1 HCVcc-Cre infection, luciferase reporter, 44 h. 340,000 compounds, 3.4% hits; also: potency is read from the fitted curve at half-maximal effect; % is scaled to controls: 0 for no effect and ±100 for the full control effect
#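 A cell-based infection assay in which seeded cells (1,000 per well) receive test compound after 4 h, are inoculated with HCVcc-Cre at approximately 0.5 moi, and are incubated 44 h before luminescence detection.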
# Pf growth 48h: P. falciparum growth inhibition at 48 hours (one generation); Potency, µM (titrated, usually from 28.7 µM), without a hit: at the highest dose activity change, negative = inhibition, hits mostly inhibitors; AID 504832; P. falciparum luciferase growth in erythrocytes, 48 h; 310,000 compounds, 5.9% hits; also: potency is read from the fitted curve at half-maximal effect; % is scaled to controls: 0 for no effect and ±100 for the full control effect
#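 Luciferase-expressing parasites in RBCs, 2% Hct / 0.1% parasitemia final; RPMI 1640 + 0.5% Albumax; 37 C, 5% CO2, one generation; luminescence read-out, lower signal = inhibition.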
# Numbers without * were called inactive; ? = inconclusive; . = no result given; [ ] = another dose, or the depositor's remark. Hits are enriched below; roughly 15% of the tested compounds scored in any of these assays. Unless noted, calls follow the shape of the dose curve; as a rule, active = well fitted curve in the direction sought with a large enough effect; inconclusive = small, poorly fitted or top-dose-only effect, or another doubt; inactive = no such curve, though single readings can be large; an effect the other way counts as inactive or inconclusive.
SMILES,Pf growth 96h,Sm TGR inh,HCMV antiviral,SARS PLpro yeast,HCV inh,Pf growth 48h
O=C(Cc1sc(-c2ccccc2Cl)nc1-c1ccccc1)Nc1ccccc1,.,0%,-90*,8%,-5%,-3%
CS(=O)(=O)N1N=C(c2ccco2)CC1c1ccc(Cl)cc1Cl (centres undefined),5.2µM*,28µM*,37,1%,-5%,-5%
Cc1ccc(OCCSc2nc3ccccc3n2CC(=O)N2CCCCC2)c(C)c1,.,21%,-19,.,.,.
COc1cccc(NC(=O)Cn2c(CCC(=O)O)ccc2-c2cccs2)c1,10%,-20%,-5,1%,11%,15%
O=C(CSc1nnc(-c2ccc(F)cc2)c2ccccc12)Nc1c(F)cccc1F,?,8%,-83*,-5%,-21%,-17%
CC(C)CN(CC(C)C)c1ccc(C=C2C(=O)NC(=S)NC2=O)cc1[N+](=O)[O-],?,1.1µM*,-13,-2%,-11%,?
CN1CCN(c2ccc(S(=O)(=O)C(F)(F)F)cc2[N+](=O)[O-])CC1,?,-1%,13,21%,-18%,16%
COC(=O)C1CCc2c(ccc3c2CCCC3)C1=O (centres undefined),.,.,5,.,-26%,.
COc1cccc(CN2CCNC(=O)C2CC(=O)NCC(C)(C)N2CCOCC2)c1OC (centres undefined),10µM*,-5%,23,2%,-13%,3%
O=C1CCCCC1C(O)(C(=O)c1ccccc1)c1ccccc1 (centres undefined),.,.,-16,.,.,.
Cc1occc1C(=O)/C(C#N)=C/c1ccc(O)c(Br)c1,-17%,?,2,-3%,1%,-7%
Cc1c(C(=O)Nc2cc(F)ccc2F)sc2nc(-c3ccc(F)cc3)cn12,.,-10%,?,.,.,.
CCOCCCN(C(=O)c1snc(C(N)=O)c1N)C(C(=O)NC1CCCC1)c1ccc(O)cc1 (centres undefined),?,-28%,-9,0%,-4%,-3%
CCn1c(C)[n+](CCOCC[n+]2c(C)n(CC)c3cc(Cl)c(Cl)cc32)c2cc(Cl)c(Cl)cc21,10µM*,-6%,-15,-8%,21%,.
COc1cc(CN2CCCCCC2)cc(OC)c1OC,35%,-5%,12,3%,11%,7%
c1ccc(CN2CCC(Nc3nc(-c4cccs4)nc4ccccc34)CC2)cc1,5.2µM*,9%,?,-3%,?,5.2µM*
CC(=O)Nc1ccc(S(=O)(=O)N(C)c2ccc(OCCOc3ccccc3F)cc2)cc1,.,.,0,5%,10µM*,.
CC(C)c1ccc2nc3sc(C(=O)N4CCc5ccccc5C4)c(N)c3cc2c1,68%,-2%,36,-3%,10µM*,6%
CC(C)Cc1nc2oc3c(Cl)ncnc3c2c2c1CCC2,42%,-31%,-96*,1%,4.5µM*,32%
C=Cn1ccnc1P(=S)(c1nccn1C=C)c1nccn1C=C,?,16%,-18,-1%,12%,?
CC(=O)N1CCN(c2ccccc2NC(=O)COc2ccc(Br)cc2)CC1,4.7µM*,0%,-31,-6%,-15%,?
COc1cccc(NC(=O)NC2CCCc3ccccc32)c1 (centres undefined),?,9%,-67*,-2%,?,0%
CCOc1cc(C)c(C(C)C)cc1S(=O)(=O)NCc1ccccn1,.,0%,-21,.,4%,-18%
CC1CN(C(NC(=O)C(C)(C)C)C(Cl)(Cl)Cl)CC(C)O1 (centres undefined),212%,35µM*,-7,1%,1%,36%
CC[C@]12c3[nH]c4ccc(OC)cc4c3CCN1C(=O)C(CC(=O)NCc1ccc(OC)c(OC)c1)C[C@@H]2C(=O)N1CCN(C(=O)C2CC2)CC1 (some centres undefined),.,.,6,2%,-18%,.
SMILES,Pf growth 96h,Sm TGR inh,HCMV antiviral,SARS PLpro yeast,HCV inh,Pf growth 48h
O=C(COC(=O)c1cc(S(=O)(=O)N2CCOCC2)ccc1F)Nc1ccccc1C(F)(F)F,.,.,-22,.,.,.
CCn1cc(CNCc2cn(C)nc2-c2ccc(C3CCCCC3)cc2)cn1,42%,-26%,-1,0%,6%,?
Cc1cc(/C=C2/SC(=S)N(c3ccc([N+](=O)[O-])cc3)C2=O)c(C)n1-c1cccnc1,16%,0%,-83*,-3%,2.5µM*,13µM*
Cc1ccc(-n2c(-c3ccccc3)c[n+]3c2CCC3)cc1,0.74µM*,.,-95*,-1%,-29%,1µM*
COC(=O)c1sc(N2C(=O)C(=O)/C(=C(/O)c3ccc(C)cc3)C2c2ccco2)nc1C (centres undefined),40%,7.1µM*,.,9%,-3%,8%
O=C(NCCc1ccccc1)c1ccc(Cn2c(SCc3ccccc3F)nc3cccnc32)cc1,.,-9%,?,.,.,.
CCOC(=O)NC1(C(F)(F)F)NC(=O)N(c2ccc(F)cc2)C1=O (centres undefined),4.7µM*,-6%,-9,-4%,4%,1%
CC(C)C[C@H](NC(=O)c1nc[nH]c1C(=O)NC(c1ccccc1)c1ccccc1)C(=O)OC(C)(C)C,?,5%,-63*,0%,1%,?
COc1ccc(S[C@]2(C(=O)N3CCCC3)CC(=O)N(c3ccc4ccccc4c3)[C@@H]2c2ccc(OC)cc2)cc1,.,.,22,.,.,.
O=C(NNS(=O)(=O)c1ccc(C(F)(F)F)cc1)c1cnn(-c2ccccc2)c1C(F)(F)F,63%,3%,-2,0%,7%,43%
Oc1ccccc1OCc1nc2ccccc2s1,9%,9%,181,-6%,-8%,156%
COC(=O)C1=C(c2cccc(OCc3ccccc3)c2)C[C@@H]2CC[C@H]1N2C(=O)NCc1ccc([N+](=O)[O-])cc1,?,-1%,-11,0%,?,12µM*
CC1CN(S(=O)(=O)c2cc(C(=O)N(C)Cc3cccs3)ccc2Cl)CC(C)O1 (centres undefined),.,.,-31,-1%,?,.
COc1ccc2cc(CN(Cc3cccs3)Cc3nnnn3Cc3ccccc3)c(=O)[nH]c2c1,?,3%,-99*,-7%,-27%,9.3µM*
